Drawing on PubChem BioAssay AID624139 (Broad Institute, 2012), this text covers outcome for 41 compounds.

SMILES strings stand for the structures. Hit rate of the full screen: of about 17,000 compounds, about 220 (1.3%) were called active.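 Rule for the calls: active = spot fluorescence over background significantly raised, with a chance value under 7% in all four replicate spots of the compound; inactive = the rest.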 The sample as a whole holds a higher share of actives than the screen did.

Nuclear factor NF-kappa-B p105 subunit (Homo sapiens), sequence (P19838 1-433 limits assumed): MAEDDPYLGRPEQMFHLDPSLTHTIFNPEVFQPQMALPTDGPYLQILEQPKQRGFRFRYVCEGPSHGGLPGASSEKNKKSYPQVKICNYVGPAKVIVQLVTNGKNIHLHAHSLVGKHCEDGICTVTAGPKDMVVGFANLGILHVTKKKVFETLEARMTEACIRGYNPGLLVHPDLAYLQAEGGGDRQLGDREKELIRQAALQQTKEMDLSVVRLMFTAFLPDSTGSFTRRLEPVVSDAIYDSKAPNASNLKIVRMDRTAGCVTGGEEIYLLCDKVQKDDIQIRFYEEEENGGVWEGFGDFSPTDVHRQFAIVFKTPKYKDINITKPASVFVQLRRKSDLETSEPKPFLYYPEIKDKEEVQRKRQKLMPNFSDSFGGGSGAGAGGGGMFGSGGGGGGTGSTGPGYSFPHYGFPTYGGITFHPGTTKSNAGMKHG

This test concerns the target Nuclear factor NF-kappa-B p105 subunit (Homo sapiens) (UniProt P19838). The test can be described thus: binders of NF-kB p50 subunit, primary screen, biochemical, small molecule microarray, anti-His fluorescence (AID 624139).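 Note: probe protein is his-tagged human p50 processed subunit at 1 µg/ml.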 The following applies: anti-His fluorescence binding.
In the case of `C[C@@H]1CN([C@@H](C)CO)C(=O)c2cccc(NC(=O)c3nc4ccccc4s3)c2O[C@H]1CN(C)S(=O)(=O)c1cccs1`, the result was inactive.
As for `Cc1noc(C)c1S(=O)(=O)N(C)C[C@@H]1OCCCC[C@H](C)Oc2ccc(NC(=O)NC(C)C)cc2C(=O)N([C@H](C)CO)C[C@@H]1C`, the entry is “inactive”; as for `CN(C)Cc1c(O)ccc2occ(C(O)c3ccccc3)c12` (stereo unspecified), “inactive”; as for `Cc1ccc(S(=O)(=O)Nc2ccc3c(c2)C(=O)N([C@@H](C)CO)C[C@H](C)[C@@H](CN(C)S(=O)(=O)c2ccc(C)cc2)O3)cc1`, “inactive”.
As for `OC(COc1ccc2ccccc2c1)Cn1cncn1` (stereo unspecified), the entry is “inactive”.
As for `C[C@@H]1CN([C@H](C)CO)C(=O)Cc2cc(NS(=O)(=O)c3cccs3)ccc2O[C@H]1CN(C)C(=O)Nc1ccc2c(c1)OCO2`, the entry is “inactive”.
On to `C=CC[C@]1(C(=O)NCC(O)CO)N=C(c2ccc(OCCCO)cc2)O[C@H]1c1ccccc1` (stereo partly specified), for which the result was inactive.
Turning to `C[C@H](CO)N1C[C@H](C)[C@@H](CN(C)Cc2ccc3c(c2)OCO3)Oc2ccc(NC(=O)Nc3ccc(F)cc3)cc2C1=O`, the call was inactive.
As for `C[C@H]1CN([C@@H](C)CO)C(=O)c2cc(NC(=O)Nc3cccc4ccccc34)ccc2O[C@@H]1CN(C)C`, the entry is “inactive”; as for `O=C(c1ccc(F)cc1)C1CCN(CCCCc2ccccc2)CC1`, “inactive”; as for `C[C@H]1CCCCO[C@@H](CN(C)Cc2ccncc2)[C@@H](C)CN([C@@H](C)CO)C(=O)c2cc(NC(=O)Nc3ccc(F)cc3)ccc2O1`, “inactive”.
On to `Cc1noc(C)c1S(=O)(=O)N(C)C[C@H]1Oc2ccc(NC(=O)Nc3cccc4ccccc34)cc2CC(=O)N([C@@H](C)CO)C[C@H]1C`, for which the compound was classed as inactive.
As for `C[C@H](CO)N1C[C@H](C)[C@H](CN(C)Cc2ccc(C(F)(F)F)cc2)Oc2ccc(NS(C)(=O)=O)cc2C1=O`, the entry is “inactive”; as for `CC(C)NC(=O)N(C)C[C@H]1OCCCC[C@H](C)Oc2ccc(NC(=O)CCC(F)(F)F)cc2C(=O)N([C@H](C)CO)C[C@H]1C`, “inactive”.
`C[C@@H]1CN([C@@H](C)CO)C(=O)c2cc(NS(=O)(=O)c3ccccc3)ccc2O[C@@H](C)CCCCO[C@H]1CN(C)C(=O)C1CCCCC1`: the call was inactive.
As for `Cc1nnc(SCc2ccc(C(=O)c3ccc(Cl)cc3)o2)n1-c1ccccc1`, the entry is “inactive”; as for `COc1ccc(NC(=O)Nc2cccc3c2O[C@H](CN(C)S(=O)(=O)c2cccs2)[C@H](C)CN([C@@H](C)CO)C3=O)cc1`, “inactive”; as for `O=C1C(=O)N(CCn2c3ccccc3c3nc4ccccc4nc32)c2ccccc21`, “inactive”.
As for `CC(C)NC(=O)Nc1ccc2c(c1)C(=O)N([C@@H](C)CO)C[C@@H](C)[C@H](CN(C)C(=O)Cc1ccccc1)OCCCC[C@H](C)O2`, the entry is “inactive”; as for `C[C@@H]1CN([C@H](C)CO)C(=O)c2cccc(NC(=O)Nc3ccc(C(F)(F)F)cc3)c2O[C@H]1CN(C)S(=O)(=O)c1ccc(Cl)cc1`, “inactive”; as for `C#Cc1ccc([C@H]2C=C(C(=O)O)O[C@@H](OCC)[C@@H]2CCCO)cc1`, “inactive”.
As for `C[C@@H]1CN([C@@H](C)CO)C(=O)Cc2cc(NC(=O)NC3CCCCC3)ccc2O[C@H]1CN(C)C(=O)Nc1ccc(C(F)(F)F)cc1`, the entry is “inactive”.
On to `Cc1noc(C)c1S(=O)(=O)Nc1ccc2c(c1)CC(=O)N([C@H](C)CO)C[C@@H](C)[C@@H](CN(C)C)O2`, for which the call was inactive.
The entry for `CC(C)NC(=O)Nc1cccc2c1O[C@H](CN(C)Cc1ccccc1)[C@H](C)CN([C@H](C)CO)C2=O` is “inactive”; for `C[C@@H]1CN([C@H](C)CO)C(=O)Cc2cc(NS(=O)(=O)c3ccc(Cl)cc3)ccc2O[C@@H]1CN(C)S(=O)(=O)c1ccc(Cl)cc1` it is “inactive”.
As for `C[C@@H]1CCCCO[C@H](CN(C)C(=O)CCC(F)(F)F)[C@@H](C)CN([C@@H](C)CO)C(=O)c2cc(NC(=O)c3ccncc3)ccc2O1`, the entry is “active”; as for `CC(C)NC(=O)N(C)C[C@H]1OCCCC[C@H](C)Oc2ccc(NC(=O)CCCN(C)C)cc2C(=O)N([C@@H](C)CO)C[C@H]1C`, “inactive”; as for `C[C@H]1CCCCO[C@H](CN(C)C)[C@@H](C)CN([C@@H](C)CO)C(=O)c2cc(NC(=O)CCCN(C)C)ccc2O1`, “inactive”.
On to `Cc1cccc(NC(=O)CN2C(=O)CNC2=O)c1`, for which the call was inactive.
With `Cc1cc(C)c(NC(=O)CCCC(=O)O)c(C)c1`, the compound was called inactive.
Take `C[C@@H]1CCCCO[C@@H](CN(C)C(=O)Nc2ccc(F)cc2)[C@H](C)CN([C@@H](C)CO)C(=O)c2cc(NS(=O)(=O)c3ccccc3)ccc2O1`: the call was inactive.
For `COc1cc(/C(C)=C/C(C)=C\C(=O)O)oc(=O)c1C`, the outcome was inactive.
As to `C[C@@H]1CN([C@H](C)CO)C(=O)c2cccc(NC(=O)Nc3ccccc3)c2O[C@@H]1CN(C)C(=O)NC1CCCCC1`, the compound was called inactive.
As for `O=C(Nc1cccc(OCC(=O)N2CCOCC2)c1)C1CCCCC1`, the entry is “inactive”; as for `COC(=O)C(CC#Cc1ccc2c(c1)[C@]1(C(=O)N2)[C@H](c2ccc(O)cc2)N2[C@H](c3ccccc3)[C@H](c3ccccc3)OC(=O)[C@H]2[C@@H]1C(=O)NC[C@H](O)c1ccccc1)C(=O)OC`, “inactive”.
With `C[C@@H]1CCCCO[C@@H](CN(C)C(=O)Nc2ccccc2)[C@@H](C)CN([C@H](C)CO)C(=O)c2cc(NC(=O)Nc3ccc(F)cc3)ccc2O1`, the result was inactive.
The entry for `C[C@@H]1CCCCO[C@@H](CN(C)C(=O)Nc2ccccc2)[C@@H](C)CN([C@@H](C)CO)C(=O)c2cc(N(C)C)ccc2O1` is “inactive”; for `C[C@H](CO)N1C[C@H](C)[C@@H](CN(C)C(=O)Nc2cccc3ccccc23)OCCCC[C@H](C)Oc2ccc(N(C)C)cc2C1=O` it is “active”; for `C[C@@H]1CCCCO[C@@H](CN(C)C(=O)Cc2ccccc2)[C@H](C)CN([C@@H](C)CO)C(=O)c2cc(NC(=O)Nc3ccc(F)cc3)ccc2O1` it is “active”.
In the case of `C[C@@H]1CN([C@H](C)CO)C(=O)c2cc(NC(=O)CCCN(C)C)ccc2O[C@H]1CN(C)Cc1ccc(C(=O)O)cc1`, the compound was called inactive.
As for `Cc1noc(C)c1S(=O)(=O)Nc1ccc2c(c1)C(=O)N([C@@H](C)CO)C[C@@H](C)[C@H](CN(C)C(=O)NC(C)C)OCCCC[C@@H](C)O2`, the entry is “active”.
